Results filed as inconclusive are left out. Entries that show only a call come without a potency. Activity calls are given as the source filed them. Calls come from the whole dose curve; as a rule, active = well fitted inhibition curve with a large enough effect; inconclusive = small, poorly fitted or top-dose-only effect; inactive = no such curve, though single readings can be large or run the other way.
Test: qHTS to identify inhibitors of the type 1 interferon - major histocompatibility complex class I in skeletal muscle: primary screen against the NCATS Mechanism Interrogation Plate v5.0 (MIPE) Libary (AID 1347411); note: nearly all actives have a fitted effect of over 65% in size
Details: iHSKM cells + IFN-b, HiBiT-tagged MHC-I luminescence, 24 h; series mostly up to 45.8 µM
Procedure, shortened: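 Seed engineered human myoblasts (HLA-B HiBit) in medium without dexamethasone containing 4 ng/ml IFN-beta; after 1 hr add compound titrations (top 46 uM final). Incubate 24 hrs at 37 C, lyse 10 min with HiBiT reagent, read luminescence.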
Potency is the fitted concentration of half-maximal effect.

Row | SMILES | Potency | activity change, negative = inhibition
1 | Cc1cc2nc3c(=O)[nH]c(=O)nc-3n(CC(O)C(O)C(O)CO)c2cc1C (configuration not stated) | inactive | 
2 | O=C(O)C1=CC(O)C(O)[C@H](O)C1 (some centres not stated) | inactive | 
3 | Nc1ccn([C@@H]2O[C@H](CO)[C@@H](O)[C@H]2O)c(=O)n1 | inactive | 
4 | O=C(c1ccc(C(=O)N2CCC(N3CCCC3)CC2)c(Nc2ccccc2)c1)N1CCC(N2CCCC2)CC1 | inactive | 
5 | CN[C@@H](C)[C@H]1[C@H](O)C[C@@]2(C)[C@@H]3CC[C@H]4C(C)(C)[C@@H](NC)CC[C@@]45C[C@@]35CC[C@]12C |  | 36.7% [at 8.44 µM] (inactive)
6 | C#CCN(C)CC1=Cc2ccccc2Oc2ccccc21 | inactive | 
7 | Cc1cccc(-c2[nH]c(C(C)(C)C)nc2-c2ccc3c(c2)OCO3)n1 | inactive | 
8 | COc1ccc(CCC(=O)Nc2nc3ccc(Cl)cc3s2)cc1OC | inactive | 
9 | CN1CCN(c2ncc(-c3cc(Cl)cc(Cl)c3Cl)c(N)n2)CC1 | inactive | 
10 | CC1=C(CC(=O)O)c2cc(F)ccc2C1=Cc1ccc(S(C)=O)cc1 (configuration not stated) | inactive | 
11 | CCNC(=O)c1noc(-c2cc(C(C)C)c(O)cc2O)c1-c1ccc(CN2CCOCC2)cc1 | 0.0415 µM (active) | 
12 | CC(C)[C@H](O)C(=O)N[C@@H](C)C(=O)N[C@@H]1C(=O)N(C)CCc2ccccc21 | inactive | 
13 | CCn1c(-c2nonc2N)nc2cncc(CNC3CCNCC3)c21 | inactive | 
14 | O=C(NCCCCN1CCOCC1)c1cc2ccccc2o1 | inactive | 
15 | COc1nccc(-c2c(-c3ccc(F)cc3)ncn2C2CCNCC2)n1 | inactive | 
16 | CCOC(=O)N1c2ccc(C(F)(F)F)cc2[C@@H](N(Cc2cc(C(F)(F)F)cc(C(F)(F)F)c2)C(=O)OC)C[C@H]1CC | inactive | 
17 | Cc1ccccc1-n1c(Cn2nc(-c3cccc(O)c3)c3c(N)ncnc32)nc2cccc(C)c2c1=O | 20.8 µM (active) | 
18 | CCCCC(C)(C)[C@H](O)C=C[C@H]1[C@H](O)CC(=O)[C@H]1CC=CCCCC(=O)O | inactive | 
19 | CCC(C)SSc1ncc[nH]1 (configuration not stated) | inactive | 
20 | C[C@@H]1C[C@H]2[C@@H]3CCC4=CC(=O)C=C[C@]4(C)[C@@]3(F)[C@@H](O)C[C@]2(C)[C@@]1(O)C(=O)CO | inactive | 
21 | COc1nc(C)cnc1NS(=O)(=O)c1cccnc1-c1ccc(-c2nnco2)cc1 | inactive | 
22 | CN1C(=O)C[C@H](C(=O)N[C@@H](Cc2cnc[nH]2)C(=O)N2CCC[C@@H]2C(N)=O)NC1=O | inactive | 

— PubChem BioAssay (NCATS)
